The values that follow come from PMC11062922 (Nature Chemical Biology, 2023).

SMILES strings stand for the structures. Like-named read-outs stand apart in the source and are kept apart here.

What all share (design): species or system human, MV4-11 + K-562 + COLO205 + SK-N-BE2 + OVCAR-8
Experiment [1] deals with ACVR2B. As to conditions: read-out: apparent Kd, compound concentrations: 100 nM and 1000 nM (sheet 'Samples'), n = 1.
For experiment [2], the system named is BMPR1A. To be noted: read-out: apparent Kd, n = 1.
Experiment [3] has as its system SIK3. As to conditions: read-out: apparent Kd, n = 1.
Experiment [4] concerns ABCD3. As to conditions: read-out: apparent Kd, compound concentrations: 100 nM and 1000 nM (sheet 'Samples'), n = 1.
Experiment [5] relates to ADCK3. As to conditions: read-out: apparent Kd; compound concentrations: 100 nM and 1000 nM (sheet 'Samples'), CATDS: 0.16598723814203101; n = 1.
Experiment [6] deals with EPHB3. As to conditions: read-out: apparent Kd, n = 1.
Experiment [7] relates to LIMK1. To be noted: read-out: apparent Kd; compound concentrations:100 nM and 1000 nM (sheet 'Samples'); n = 1.
The subject of experiment [8] is AURKA. As to conditions: read-out: apparent Kd, compound concentrations: 100 nM and 1000 nM (sheet 'Samples'), n = 1.
In experiment [9] the test system is NUAK1. To be noted: read-out: apparent Kd, compound concentrations: 100 nM and 1000 nM (sheet 'Samples'), n = 1.
Experiment [10] deals with PIM2. As to conditions: read-out: apparent Kd, n = 1.
The subject of experiment [11] is SYK. To be noted: read-out: apparent Kd, compound concentrations: 100 nM and 1000 nM (sheet 'Samples'), n = 1.
The subject of experiment [12] is ERBB3. To be noted: read-out: apparent Kd; compound concentrations: 100 nM and 1000 nM (sheet 'Samples'), CATDS: 5.8570940838060803E-2; n = 1.
The test system of experiment [13] is MAPK11. As to conditions: read-out: apparent Kd; compound concentrations: 100 nM and 1000 nM (sheet 'Samples'), CATDS: 2.2230478875047501E-2; n = 1.
The subject of experiment [14] is PKN3. As to conditions: read-out: apparent Kd, compound concentrations: 100 nM and 1000 nM (sheet 'Samples'), n = 1.
Experiment [15] deals with CDK7. To be noted: read-out: apparent Kd; compound concentrations: 100 nM and 1000 nM (sheet 'Samples'), CATDS: 2.7171532019021599E-2; n = 1.
For experiment [16], the system named is ERCC2. As to conditions: read-out: apparent Kd; compound concentrations: 100 nM and 1000 nM (sheet 'Samples'), CATDS: 9.4373206529466905E-3; n = 1.
The test system of experiment [17] is STK10. To be noted: read-out: apparent Kd; compound concentrations: 100 nM and 1000 nM (sheet 'Samples'), CATDS: 8.8435588705339796E-3; n = 1.
Where [18] appears, read: compound concentrations:100 nM and 1000 nM (sheet 'Samples').

With `Cl.Oc1cccc(Nc2ccnc3cc(-c4ccncc4)ccc23)c1` [GW494601A], the potency estimated from few doses was 0.00216 µM in [1] (CATDS: 0.269416694406998); 0.313 µM in experiment [2] (compound concentrations: 100 nM and 1000 nM (sheet 'Samples'), CATDS: 2.7920432625818298E-2); 1.15 µM in experiment [3] (compound concentrations: 100 nM and 1000 nM (sheet 'Samples'), CATDS: 2.0843232752511001E-2).

Take `COc1ccc(-n2cnc3c(N)ncnc32)cc1` [SKF-97236]: the potency estimated from few doses in [4] (CATDS: 0.13687794544238399) is 1.49 µM; in experiment [5], 0.922 µM.

Take `CCN(CC)CCOc1ccc(Nc2ncc3cc(-c4c(Cl)cccc4Cl)c(=O)n(C)c3n2)cc1` [SB-601273]: the potency estimated from few doses was 0.538 µM in [2] (setting [18]), 1.22 µM in experiment [6] (setting [18]), 1.11 µM in [7] and 0.201 µM in [3] (setting [18]).

With `NC(=O)c1cccc(Nc2nccc(Nc3cccc4[nH]ncc34)n2)c1` [GW782612X], the potency estimated from few doses in experiment [1] (CATDS: 0.173302967359416) is 0.0524 µM; in [8] (CATDS: 4.2767473291312301E-2) it was 0.808 µM; in experiment [2] (compound concentrations: 100 nM and 1000 nM (sheet 'Samples'), CATDS: 3.8772747112030999E-2), 1.09 µM; in experiment [9] (CATDS: 5.2412926017760202E-2) it was 0.475 µM.

On to `Nc1nc(-c2ccc3c(N)n[nH]c3c2)cc(N2CCCCC2)n1` [GSK2228768A], for which the potency estimated from few doses in experiment [10] (setting [18]) was 1.41 µM.

`Cc1cccc(Nc2nc(NCCN)ncc2C(N)=O)c1` [GSK1292139B]: the potency estimated from few doses in [9] (CATDS: 0.100745572773025) is 0.611 µM; in [11] (CATDS: 7.0539324655896005E-2), 1.5 µM.

As to `Cc1ccc(O)cc1Nc1ccnc2cc(-c3ccc(CN4CCCCC4)o3)ccc12` [GW557777X], the potency estimated from few doses was 0.0453 µM in experiment [1] (CATDS: 2.4906220143484401E-2); 0.269 µM in [2] (compound concentrations: 100 nM and 1000 nM (sheet 'Samples'), CATDS: 1.65124596245807E-2); 0.0782 µM in [6] (compound concentrations: 100 nM and 1000 nM (sheet 'Samples'), CATDS: 2.1562283576004201E-2); 0.975 µM in experiment [3] (compound concentrations: 100 nM and 1000 nM (sheet 'Samples'), CATDS: 1.3583905279374199E-2); 1.86 µM in [11] (CATDS: 1.2716705388879999E-2).

Regarding `CS(=O)(=O)CCNCc1ccc(-c2ccc3ncnc(Nc4ccc(OCc5cccc(F)c5)c(C(F)(F)F)c4)c3c2)o1` [GW576484X], the potency estimated from few doses in experiment [4] (CATDS: 5.3363712768055301E-2) was 1.7 µM; in [6] (compound concentrations: 100 nM and 1000 nM (sheet 'Samples'), CATDS: 4.6783581960199903E-2) it was 2.31 µM; in experiment [12] it was 1.4 µM; in experiment [10] (compound concentrations: 100 nM and 1000 nM (sheet 'Samples'), CATDS: 6.5177951129736497E-2) it was 1.15 µM.

For `COc1cc(Nc2ccnc3cc(-c4ccncc4)ccc23)cc(OC)c1OC.Cl` [GW494610A], the potency estimated from few doses is 0.486 µM in experiment [2] (compound concentrations: 100 nM and 1000 nM (sheet 'Samples'), CATDS: 3.04170421320503E-2); 1.61 µM in experiment [13]; 0.0241 µM in experiment [14] (CATDS: 0.111672357015452); 0.16 µM in experiment [3] (compound concentrations: 100 nM and 1000 nM (sheet 'Samples'), CATDS: 4.52892719114492E-2).

On to `O=C1N=C(NCc2cccs2)SC1Cc1ccc2ncccc2c1` (centres unmarked) [RO4629078-000], for which the potency estimated from few doses in experiment [8] (CATDS: 9.8241479768662494E-3) was 0.7 µM; in [15], 0.112 µM; in [6] (compound concentrations: 100 nM and 1000 nM (sheet 'Samples'), CATDS: 9.3855974911044807E-3) it was 0.79 µM; in experiment [16], 0.778 µM; in [9] (CATDS: 9.4682639487438207E-3), 0.771 µM; in experiment [14] (CATDS: 1.04428727598351E-2) it was 0.602 µM. In addition, in experiment [17], the potency estimated from few doses is 0.935 µM.

Regarding `O=C1N=C(NCCc2cccc(Cl)c2)S/C1=C\c1ccc2ncccc2c1` [RO4509201-000], in experiment [10] (compound concentrations: 100 nM and 1000 nM (sheet 'Samples'), CATDS: 5.4743223774465499E-2), the potency estimated from few doses is 1.82 µM.

As for `Cl.Cl.Cl.c1ccc(Oc2ccc(Nc3ccnc4cc(-c5ccc(CN6CCNCC6)o5)ccc34)cc2)nc1.c1ccc(Oc2ccc(Nc3ccnc4cc(-c5ccc(CN6CCNCC6)o5)ccc34)cc2)nc1` [GW567142A], the potency estimated from few doses in experiment [11] (CATDS: 1.6781429181419099E-2) was 2.16 µM.
